# Test results published in the supplement of paper PMC10849652.
# Targets with a hit are over-represented here; the source holds about 7,900 in all. About 0.6% of all pairs of compound and target were hits. Values without a mark were called inactive.
# What was measured:
# Assay in all cases: log2 fold change, soluble protein after heating vs DMSO (PISA); higher = thermal stabilisation; K562 cells, 10 uM, 30 min; active = over 0.2 and 3.5 SD of the protein, either way, in both replicates (recomputed)
# [1] = compound: C#Cc1cccc(Nc2ncnc3cc(OCCOC)c(OCCOC)cc23)c1 [erlotinib]
# Method in brief: (§1)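 K562 cells at 2×10^6 cells/mL were treated with 10 μM compound for 30 min. Aliquots were heated for 3 min across 48°C-58°C, pooled, and extracted in PBS with 0.5% NP-40 at 4°C; soluble protein was the supernatant after 21,000xg for 90 min. Soluble protein was quantified by TMTpro 16plex LC-MS/MS with channel sums equalised, and reported as log2 fold change in thermal stability against DMSO controls, with values from duplicates.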
# [2] = compound: C/C(=N\NC(=O)C1=CC(=CC=C1)S(=O)(=O)N2CCOCC2)/C3=C(C=CC(=C3)Cl)O
# Method in brief: as §1
# [3] = compound: C1=CC(=C(C=C1Cl)C2=NC3=NC=CN=C3C(=N2)NC4=CC=NC=C4)F
# Method in brief: as §1
# [4] = compound: C1=CC(=CC=C1C2=NC3=C(N2)C=C(C=C3)C(=O)N)OC4=CC=C(C=C4)Cl
# Method in brief: as §1
# [5] = compound: C1=CC2=C(C=CC(=C2)/C=C\3/C(=O)NC(=NCC4=CC=CS4)S3)N=C1
# Method in brief: as §1
# [6] = compound: C1=CC2=NC=CN=C2C=C1/C=C/3\C(=O)NC(=O)S3
# Method in brief: as §1
# [7] = compound: C1=CC=C(C=C1)C2=NC(=C(N2)C3=CC=NC=C3)C4=CC(=C(C=C4)Cl)O
# Method in brief: as §1
# [8] = compound: C1=CC=C2C(=C1)C3=NNC4=CC=CC(=C43)C2=O
# Method in brief: as §1
# [9] = compound: C1CCN(C1)C(=O)NC2=CC=CC(=C2)NC3=NC=C(C(=N3)NCCC4=CN=CN4)Br
# Method in brief: as §1
# [10] = compound: C1CN(CCC1(CC2=CC=C(C=C2)Cl)N)C3=NC=NC4=C3C=CN4
# Method in brief: as §1
# [11] = compound: C1COCCN1CCN2C3=CC=CC=C3N=C2NC(=O)C4=CC(=CC=C4)[N+](=O)[O-] [IRAK-1-4 Inhibitor I]
# Method in brief: as §1
# [12] = compound: C=CC(=O)N1CCC[C@@H](n2nc(-c3ccc(Oc4ccccc4)cc3)c3c(N)ncnc32)C1 [ibrutinib]
# Method in brief: as §1
# [13] = compound: CC(=O)c1cnc2ccc(-c3cc(Cl)c(O)c(Cl)c3)nc2c1N[C@H]1CC[C@H](CN(C)C)CC1
# Method in brief: as §1
# [14] = compound: CC(C)(C)Cn1c(N)nc2ccc(-c3[nH]c(C(C)(C)C)nc3-c3ccc(F)cc3)nc21 [ralimetinib]
# Method in brief: as §1
# [15] = compound: CC(C)(O)CC(=O)NCCn1ccc2ncnc(Nc3ccc(Oc4cccc(C(F)(F)F)c4)c(Cl)c3)c21
# Method in brief: as §1
# [16] = compound: CC(C)C1=C2N=C(C=C(N2N=C1)NCC3=CC=CC=C3)NCCCCCCN
# Method in brief: as §1
# [17] = compound: CC(C)C[C@@H](C=O)NC(=O)[C@H](CC(C)C)NC(=O)[C@H](CC(C)C)NC(=O)OCc1ccccc1
# Method in brief: as §1
# [18] = compound: CC(C)N(C[C@H]1O[C@@H](n2cnc3c(N)ncnc32)[C@H](O)[C@@H]1O)[C@H]1C[C@@H](CCc2nc3cc(C(C)(C)C)ccc3[nH]2)C1 [pinometostat]
# Method in brief: as §1
# [19] = compound: CC1=C(C(CC(=O)N1)C2=CC=C(C=C2)C(F)(F)F)C(=O)NC3=C(C=C4C(=C3)C=NN4)F
# Method in brief: as §1
# [20] = compound: CC1=C(C2=C(C=C1)C(=O)C3=CC=CC=C3N2CCCN)C
# Method in brief: as §1
# Chain of UniProt Q9UJU6 (Q9UJU6 whole entry, looked up): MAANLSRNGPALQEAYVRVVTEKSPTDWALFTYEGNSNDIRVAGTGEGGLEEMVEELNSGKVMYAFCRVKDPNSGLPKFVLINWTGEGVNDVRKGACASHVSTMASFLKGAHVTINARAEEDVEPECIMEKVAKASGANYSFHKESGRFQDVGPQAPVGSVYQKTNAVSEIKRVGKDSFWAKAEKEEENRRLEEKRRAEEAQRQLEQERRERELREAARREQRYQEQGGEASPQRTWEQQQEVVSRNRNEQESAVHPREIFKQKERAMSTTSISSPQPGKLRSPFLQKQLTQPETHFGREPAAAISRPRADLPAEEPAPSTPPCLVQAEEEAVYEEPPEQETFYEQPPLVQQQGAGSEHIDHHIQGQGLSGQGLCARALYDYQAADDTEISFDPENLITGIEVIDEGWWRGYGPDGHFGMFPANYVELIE
# Chain of UniProt O75911 (O75911 whole entry, looked up): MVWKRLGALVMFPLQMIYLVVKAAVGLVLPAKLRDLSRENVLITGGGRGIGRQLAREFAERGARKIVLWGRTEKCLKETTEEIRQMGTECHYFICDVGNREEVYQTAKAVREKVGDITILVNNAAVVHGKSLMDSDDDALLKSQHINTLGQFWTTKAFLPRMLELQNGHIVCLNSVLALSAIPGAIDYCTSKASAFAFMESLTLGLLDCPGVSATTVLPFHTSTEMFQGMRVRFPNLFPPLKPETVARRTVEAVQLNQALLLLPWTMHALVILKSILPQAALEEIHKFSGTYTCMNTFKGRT
# Chain of UniProt O60888 (O60888 whole entry, looked up): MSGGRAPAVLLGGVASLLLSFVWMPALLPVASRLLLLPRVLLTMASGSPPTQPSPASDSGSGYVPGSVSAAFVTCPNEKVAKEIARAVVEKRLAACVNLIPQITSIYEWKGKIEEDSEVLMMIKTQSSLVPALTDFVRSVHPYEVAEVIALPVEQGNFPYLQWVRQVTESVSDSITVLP
# Chain of UniProt Q9NQI0 (Q9NQI0 whole entry, looked up): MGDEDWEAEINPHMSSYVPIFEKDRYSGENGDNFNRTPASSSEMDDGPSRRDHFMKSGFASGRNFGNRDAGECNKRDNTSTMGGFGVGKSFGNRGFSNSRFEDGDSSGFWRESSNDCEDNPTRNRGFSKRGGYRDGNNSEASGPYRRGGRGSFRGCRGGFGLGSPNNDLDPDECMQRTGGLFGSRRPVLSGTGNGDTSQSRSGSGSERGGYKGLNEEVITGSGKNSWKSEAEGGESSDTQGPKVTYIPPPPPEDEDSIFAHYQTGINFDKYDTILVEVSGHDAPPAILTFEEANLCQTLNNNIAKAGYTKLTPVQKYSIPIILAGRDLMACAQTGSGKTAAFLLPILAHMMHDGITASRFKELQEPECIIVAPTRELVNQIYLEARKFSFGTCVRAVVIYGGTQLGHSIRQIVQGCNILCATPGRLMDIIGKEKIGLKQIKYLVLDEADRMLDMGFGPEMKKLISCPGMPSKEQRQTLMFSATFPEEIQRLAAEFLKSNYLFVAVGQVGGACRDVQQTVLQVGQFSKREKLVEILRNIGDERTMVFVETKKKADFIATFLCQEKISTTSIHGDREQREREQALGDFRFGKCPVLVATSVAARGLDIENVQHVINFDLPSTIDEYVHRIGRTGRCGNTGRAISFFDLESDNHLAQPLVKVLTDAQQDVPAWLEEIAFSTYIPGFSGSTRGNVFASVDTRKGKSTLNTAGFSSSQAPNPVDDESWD
# Chain of UniProt Q8NBA8 (Q8NBA8 whole entry, looked up): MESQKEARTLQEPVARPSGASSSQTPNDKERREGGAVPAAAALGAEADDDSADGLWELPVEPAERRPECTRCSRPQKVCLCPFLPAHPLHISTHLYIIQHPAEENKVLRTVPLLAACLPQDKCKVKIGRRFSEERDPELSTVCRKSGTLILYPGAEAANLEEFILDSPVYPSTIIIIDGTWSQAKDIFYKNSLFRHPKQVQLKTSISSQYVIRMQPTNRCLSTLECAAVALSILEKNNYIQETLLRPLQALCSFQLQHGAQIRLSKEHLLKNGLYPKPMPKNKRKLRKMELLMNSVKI
# Chain of UniProt Q96FC9 (Q96FC9 whole entry, looked up): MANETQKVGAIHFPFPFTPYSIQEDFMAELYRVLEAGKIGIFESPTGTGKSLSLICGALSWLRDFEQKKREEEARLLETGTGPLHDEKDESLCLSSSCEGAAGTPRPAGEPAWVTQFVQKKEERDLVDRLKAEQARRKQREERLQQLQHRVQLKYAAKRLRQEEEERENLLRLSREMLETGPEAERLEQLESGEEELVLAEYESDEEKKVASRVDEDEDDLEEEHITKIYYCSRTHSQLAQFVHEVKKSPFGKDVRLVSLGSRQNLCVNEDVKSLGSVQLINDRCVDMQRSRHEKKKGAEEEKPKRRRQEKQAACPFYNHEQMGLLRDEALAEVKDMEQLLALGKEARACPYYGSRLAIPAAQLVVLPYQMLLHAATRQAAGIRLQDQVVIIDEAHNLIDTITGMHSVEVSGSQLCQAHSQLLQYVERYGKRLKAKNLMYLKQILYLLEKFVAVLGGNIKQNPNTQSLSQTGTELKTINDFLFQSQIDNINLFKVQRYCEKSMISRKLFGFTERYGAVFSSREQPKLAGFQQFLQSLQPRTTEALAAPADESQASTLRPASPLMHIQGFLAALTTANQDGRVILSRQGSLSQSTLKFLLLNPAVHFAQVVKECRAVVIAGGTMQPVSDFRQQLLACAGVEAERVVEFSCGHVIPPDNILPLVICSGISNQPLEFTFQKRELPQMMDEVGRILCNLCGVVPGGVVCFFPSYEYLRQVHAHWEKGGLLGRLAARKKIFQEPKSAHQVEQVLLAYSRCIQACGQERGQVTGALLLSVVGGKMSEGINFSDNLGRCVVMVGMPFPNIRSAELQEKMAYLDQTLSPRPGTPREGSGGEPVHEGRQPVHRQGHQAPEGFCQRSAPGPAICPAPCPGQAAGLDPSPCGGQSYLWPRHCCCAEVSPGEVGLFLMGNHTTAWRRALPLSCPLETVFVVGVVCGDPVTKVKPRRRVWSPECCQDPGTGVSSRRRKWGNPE
# Chain of UniProt Q96KC8 (Q96KC8 whole entry, looked up): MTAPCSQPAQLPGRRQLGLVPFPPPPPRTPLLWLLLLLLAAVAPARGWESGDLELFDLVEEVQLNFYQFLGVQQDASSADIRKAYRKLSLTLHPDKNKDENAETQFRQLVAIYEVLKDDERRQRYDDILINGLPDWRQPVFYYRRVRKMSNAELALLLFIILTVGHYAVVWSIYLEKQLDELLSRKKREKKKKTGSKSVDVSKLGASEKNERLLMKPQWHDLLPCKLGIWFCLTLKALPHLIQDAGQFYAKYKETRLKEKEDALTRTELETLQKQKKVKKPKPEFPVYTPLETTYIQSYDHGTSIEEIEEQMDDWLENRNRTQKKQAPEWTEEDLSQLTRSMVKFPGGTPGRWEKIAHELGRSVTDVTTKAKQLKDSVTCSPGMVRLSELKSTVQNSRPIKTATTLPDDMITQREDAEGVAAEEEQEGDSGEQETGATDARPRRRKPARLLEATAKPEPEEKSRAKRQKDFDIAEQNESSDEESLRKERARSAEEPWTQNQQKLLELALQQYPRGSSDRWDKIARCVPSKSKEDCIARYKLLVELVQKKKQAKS
# Chain of UniProt Q96DA6 (Q96DA6 whole entry, looked up): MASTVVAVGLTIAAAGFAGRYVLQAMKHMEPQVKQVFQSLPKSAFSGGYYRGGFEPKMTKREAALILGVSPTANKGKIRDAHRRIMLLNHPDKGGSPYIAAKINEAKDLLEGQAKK
# Chain of UniProt Q9NRY5 (Q9NRY5 whole entry, looked up): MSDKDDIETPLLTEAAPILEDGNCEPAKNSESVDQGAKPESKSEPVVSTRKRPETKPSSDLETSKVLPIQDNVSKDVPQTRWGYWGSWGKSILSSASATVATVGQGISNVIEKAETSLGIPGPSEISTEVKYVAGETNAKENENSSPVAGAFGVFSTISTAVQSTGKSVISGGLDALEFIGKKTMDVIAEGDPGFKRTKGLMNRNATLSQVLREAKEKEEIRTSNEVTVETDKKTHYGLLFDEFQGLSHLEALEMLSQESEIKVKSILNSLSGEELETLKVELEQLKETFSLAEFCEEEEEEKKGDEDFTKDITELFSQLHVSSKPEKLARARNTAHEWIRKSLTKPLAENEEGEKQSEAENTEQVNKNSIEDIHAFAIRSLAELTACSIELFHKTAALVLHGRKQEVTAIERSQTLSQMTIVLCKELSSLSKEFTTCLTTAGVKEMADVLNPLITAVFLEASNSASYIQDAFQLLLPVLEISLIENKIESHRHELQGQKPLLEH
# Chain of UniProt Q8TAG9 (Q8TAG9 whole entry, looked up): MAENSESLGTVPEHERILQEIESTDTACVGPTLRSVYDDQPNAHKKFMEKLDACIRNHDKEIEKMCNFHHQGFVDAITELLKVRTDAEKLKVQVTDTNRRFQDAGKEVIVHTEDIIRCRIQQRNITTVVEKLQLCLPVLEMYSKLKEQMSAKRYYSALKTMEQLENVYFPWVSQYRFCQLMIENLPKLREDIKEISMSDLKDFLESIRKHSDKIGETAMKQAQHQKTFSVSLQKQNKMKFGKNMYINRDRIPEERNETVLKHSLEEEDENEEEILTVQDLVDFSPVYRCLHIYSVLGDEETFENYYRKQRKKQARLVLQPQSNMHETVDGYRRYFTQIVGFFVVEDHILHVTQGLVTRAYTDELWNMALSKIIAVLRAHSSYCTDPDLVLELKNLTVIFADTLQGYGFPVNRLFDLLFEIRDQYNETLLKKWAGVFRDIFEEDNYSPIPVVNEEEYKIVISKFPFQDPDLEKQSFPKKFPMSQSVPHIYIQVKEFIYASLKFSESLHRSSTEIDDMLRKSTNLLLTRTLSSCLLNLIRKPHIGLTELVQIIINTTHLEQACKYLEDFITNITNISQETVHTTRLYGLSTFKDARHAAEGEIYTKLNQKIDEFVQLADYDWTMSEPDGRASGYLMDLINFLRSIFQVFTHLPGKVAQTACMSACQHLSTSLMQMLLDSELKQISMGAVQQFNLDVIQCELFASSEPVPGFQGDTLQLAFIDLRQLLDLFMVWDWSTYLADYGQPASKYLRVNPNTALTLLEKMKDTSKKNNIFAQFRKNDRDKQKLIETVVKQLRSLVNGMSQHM
Target,log2 fold change [1],log2 fold change [2],log2 fold change [3],log2 fold change [4],log2 fold change [5],log2 fold change [6],log2 fold change [7],log2 fold change [8],log2 fold change [9],log2 fold change [10],log2 fold change [11],log2 fold change [12],log2 fold change [13],log2 fold change [14],log2 fold change [15],log2 fold change [16],log2 fold change [17],log2 fold change [18],log2 fold change [19],log2 fold change [20]
DHRS3 (UniProt O75911),0.116,0.041,0.11,0.018,0.155,-0.037,0.024,0.074,0.005,0.191,0,0.027,-0.083,0.001,0.143,0.018,-0.017,-0.056,-0.055,0.03
EXOC5 (UniProt O00471),0.054,0.092,-0.002,-0.044,0.01,0,-0.006,0.015,0.004,-0.015,-0.062,-0.002,-0.01,0.015,-0.03,-0.344 (active),0.014,0.078,0,-0.061
DMAC1 (UniProt Q96GE9),0.041,0.076,0.128,-0.002,0.059,-0.004,-0.04,-0.021,0.008,0.072,0.018,0.048,0.034,-0.011,0.072,0.019,0.067,-0.002,0.063,-0.013
DNAJC1 (UniProt Q96KC8),0.001,0.096,0.059,0.014,0.082,0.004,-0.021,-0.022,-0.001,0.027,0.017,0.02,-0.026,-0.081,-0.117,-0.462 (active),0.025,-0.037,-0.012,0.019
DDX4 (UniProt Q9NQI0),0.576,-0.071,-0.23,-0.056,0.006,0,-0.305,0.006,0.053,-0.273,-0.033,-0.046,-0.035,-0.063,0.203,0.02,0.239,0.24,0.03,0.033
DCTPP1 (UniProt Q9H773),0.01,-0.07,0.14,-0.039,-0.073,0.035,0.194,0.012,-0.021,-0.054,0.017,0.011,0.03,0.062,-0.039,0.075,-0.105,-0.067,0.061,0.165
EXOC6 (UniProt Q8TAG9),0.073,0.127,0.006,-0.025,0.096,0.076,0.069,0.003,-0.045,-0.042,-0.046,-0.007,-0.014,0.102,-0.084,-0.397 (active),0.042,0.056,0.158,0.032
DNAJC19 (UniProt Q96DA6),-0.009,0.014,0.055,0.001,-0.005,0.04,0.052,-0.022,-0.012,0.016,0.045,0.024,0.038,0.029,-0.054,-0.153,-0.006,-0.013,0.016,0.023
DDX11 (UniProt Q96FC9),0.019,-0.041,0.087,0.005,0.029,0.034,0.215,-0.027,0.032,0.072,0.152,0.001,-0.119,-0.033,-0.003,0.022,0.09,-0.316,-0.02,0.023
DTWD2 (UniProt Q8NBA8),0.017,0.018,0.014,-0.095,-0.124,0.072,0.065,0.033,0.066,-0.02,0.094,0.001,0.009,0.092,-0.07,-0.179,0.003,0.082,0.031,-0.004
FAM114A2 (UniProt Q9NRY5),-0.001,0.051,0.055,-0.002,0.008,0.067,-0.018,-0.04,-0.002,-0.021,0.038,-0.03,0.013,-0.017,-0.135,-0.201,0.004,0.005,-0.01,-0.059
DBT (UniProt P11182),-0.041,-0.019,-0.021,0.049,-0.03,0.038,0.099,-0.01,-0.006,-0.065,-0.004,0.019,0.021,0.109,0.006,0.027,0.023,0.002,0.015,0.352 (active)
DBNL isoform 3 (UniProt Q9UJU6),0.06,0.024,0.034,-0.063,-0.012,0.146,-0.008,-0.004,-0.084,-0.066,-0.075,-0.122,0.006,-0.015,-0.132,-0.136,-0.007,-0.044,-0.02,-0.066
FAAP100 (UniProt Q0VG06),0.003,0.019,0.246,0.037,0.052,0.17,-0.024,0.023,-0.122,0.004,0.026,-0.247,-0.025,-0.065,-0.085,-0.043,-0.05,0.013,-0.097,0.055
ERCC2 (UniProt P18074),0.04,0.049,0.2,0.033,0.041,-0.051,0.014,-0.054,-0.005,0.036,-0.01,0.003,-0.165,0.014,0.016,-0.068,0.03,0.078,0.021,-0.016
CUTA isoform 2 (UniProt O60888),-0.01,-0.066,0,0.033,0,0.003,0.091,-0.054,-0.1,-0.105,0.074,-0.018,0.085,-0.046,-0.104,0.038,-0.09,-0.009,0.005,0.15
